Bioassay records: PubChem, National Center for Advancing Translational Sciences (NCATS)
FBPA Giardia inh: qHTS Assay for Inhibitors of Fructose-1,6-bisphosphate Aldolase from Giardia Lamblia. A8B2U2. purified Giardia FBPA. Potency, µM (titrated, usually from 59.6 µM), actives largely listed as inhibitors. 290,000 tested, 0.71% active. AID 2451, 2010; note: nearly all actives have a fitted effect of over 55% in size
Target sequence (A8B2U2 whole entry, looked up): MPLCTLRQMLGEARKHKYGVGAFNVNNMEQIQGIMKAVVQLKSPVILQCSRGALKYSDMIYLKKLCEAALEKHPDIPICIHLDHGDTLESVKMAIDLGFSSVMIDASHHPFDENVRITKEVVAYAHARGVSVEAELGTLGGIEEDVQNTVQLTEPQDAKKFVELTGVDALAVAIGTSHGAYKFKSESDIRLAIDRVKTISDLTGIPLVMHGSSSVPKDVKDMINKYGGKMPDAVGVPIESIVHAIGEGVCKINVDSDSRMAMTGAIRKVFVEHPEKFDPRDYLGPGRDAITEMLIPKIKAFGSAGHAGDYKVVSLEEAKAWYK
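40 nM FBPA preincubated 10 min at RT with compound (up to 57.5 uM final), then substrate plus GAPDH/TPI/NAD/arsenate coupling and diaphorase/resazurin added. Fluorescence read after 20 min at RT, 525/598 nm.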
LmPK inh: qHTS Assay for Inhibitors of Leishmania Mexicana Pyruvate Kinase (LmPK); Q27686; purified LmPK, Kinase-Glo ATP luminescence, 1 h; Potency, µM (top dose mostly 57.5 µM), most hits filed as inhibitors; 290,000 tested, 0.37% active
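Purified LmPK (0.1 nM) converted ADP (0.1 mM) to ATP with PEP (0.5 mM) in imidazole buffer pH 7.2 with KCl and MgCl2, 1 h at room temperature. ATP was read by Kinase-Glo luminescence; data normalized to uninhibited and no-enzyme controls.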
Cycloheximide cs: Cycloheximide Counterscreen for Small Molecule Inhibitors of Shiga Toxin; max response, %; AID 2314, 2010; cell reporter, cycloheximide protein synthesis inhibition counterscreen; 300,000 tested, 12% active; in the data active = max response mostly above about 13%, no sharp cut-off; inactive = mostly below about 14%; note: read at 38.3 µM for the half of the compounds with a filed dose
RE007 growth inh: qHTS Assay for Inhibitors of the HIV-1 protein Vpr. S. pombe RE007 Vpr strain, BacTiter-Glo ATP luminescence, 24 h. Potency, µM (doses to about 92.2 µM), usual class: inhibitors. 360,000 tested, 0.21% active. AID 651644, 2012; active = well fitted falling curve with a large enough effect; inconclusive = small, poorly fitted or top-dose-only effect; inactive = no such curve, though single readings can be large or run the other way; note: nearly all actives have a fitted effect of over 50% in size
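Fission yeast strain RE007, carrying one chromosomally integrated HIV-1 vpr copy, was seeded at OD 0.01 in PMG+AL medium with 23 nL pinned compound. After 24 h at 30 °C and 99% humidity, viability was read by BacTiter-Glo luminescence.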
Tb PYK inh: qHTS of Trypanosoma Brucei Inhibitors; pyruvate kinase (Trypanosoma brucei), Q57TT1; TbPYK enzyme, Kinase-Glo Plus ATP luminescence, 45 min; Potency, µM (top dose mostly 76.8 µM), most hits filed as inhibitors; 410,000 tested, 0.12% active; note: nearly all actives have a fitted effect of over 50% in size
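Luminescence from Kinase-Glo Plus, added after a 45-minute room-temperature reaction, served as the end-point read-out. The enzyme and substrate were preincubated with compound before ADP (130 uM final) initiated turnover. Concentration-effect curves came from normalized qHTS data.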
Shiga inhibitor: A qHTS for Small Molecule Inhibitors of Shiga Toxin; Vero cells, Shiga toxin protein synthesis inhibition reporter; inhibition, % at 38.7 µM; 290,000 tested, 9.2% active; in the data active = inhibition mostly above about 28%, no sharp cut-off; inactive = mostly below about 43%
Numbers stand for hits; . = inactive; ? = inconclusive; / = no result shown; + = active, no number; [ ] = dose if it differs, or a comment. Many of the other results were omitted from the sample, so hits are more common in it than they were. Unless noted, calls come from the whole dose curve; as a rule, active = well fitted curve in the direction sought with a large enough effect; inconclusive = small, poorly fitted or top-dose-only effect, or another doubt; inactive = no such curve, though single readings can be large; an effect the other way counts as inactive or inconclusive.

SMILES | FBPA Giardia inh | LmPK inh | Cycloheximide cs | RE007 growth inh | Tb PYK inh | Shiga inhibitor
CCCn1nnc(NC(=O)c2cccc(OCC(C)C)c2)n1 | . | . | 39.1 | . | . | 71.1
Cc1ccc2cccc(NC(=O)C(C)Oc3ccc(Cl)cc3Cl)c2n1 (stereo not drawn) | / | / | / | / | . | /
O=C(N/N=C/c1ccc(C(F)(F)F)cc1)c1ccc(O)cc1 | . | . | 32 | . | . | 44
Cc1ccc2nc(-c3ccc(NC(=O)COC(=O)c4cncc(Br)c4)cc3)sc2c1 | . | . | 39 | . | . | 64
Cc1cc2c(c(=O)o1)[C@@H](O)[C@H]1O[C@@H]1C2=O | .[12.9 µM] | / | / | / | / | /
CC(C)(C)NC(=O)CN(C(=O)C1CSC(=O)C1)c1ccc2c(c1)OCCO2 (stereo not drawn) | . | . | 36 | . | . | 34
Cc1ccc(NC(=S)/C(=C(\[O-])c2ccc(C)c([N+](=O)[O-])c2)[n+]2ccccc2)cc1C | . | . | 70.5 | / | / | 149.2
O=c1[nH]nc(CNc2ccc(O)cc2)c2ccccc12 | 18µM | . | . | . | . | .
COc1ccc(CCC(=O)N2c3ccccc3CC2C)cc1 (stereo not drawn) | . | . | 35.4 | . | . | 88.0
COc1ccc(NC(=O)CNC(=O)Cn2ccc3ccccc3c2=O)cc1OC | / | / | / | / | . | /
COC(=O)C1=C(C)N(Cc2ccccc2)C(=S)N[C@H]1c1cccc(C(F)(F)F)c1 | ? | . | 19 | . | . | 28
S=C(NCCC1=CCCCC1)Nc1ccc(Cl)cc1 | . | . | 44 | . | . | 63
CC1(COc2ccc(CC3SC(=O)NC3=O)cc2)CCCCC1 (stereo not drawn) | . | / | / | / | . | /
Cc1cc(/C=C(\C#N)C(=O)Nc2ccccc2)c(C)n1-c1cccnc1 | . | . | 33 | . | . | 62
CCN(CC)C(=O)CSc1nc(-c2ccc(C)cc2)nc2c1Cc1c(CO)cnc(C)c1O2 | / | / | / | / | . | /
Fc1ccc(-c2ccc(CNCCSc3nnnn3-c3ccccc3)o2)cc1 | / | / | / | / | . | /
Cc1ccccc1-c1nc(-n2ccnc2)c2ccccc2n1 | . | / | / | / | / | /
COc1ccccc1-c1nc(-c2ccc(Br)o2)no1 | . | . | 97 | . | . | 146
Cc1ccc(C2=N/C(=C\c3c(C)nn(-c4ccccc4)c3N3CCCC3)C(=O)O2)cc1 | . | . | . | . | . | .
Cc1[nH]c2ccccc2c1C1N2CC3(C)CN1CC(C)(C2)C3=O (stereo not drawn) | / | / | / | / | . | /
CCCCC/C=C\C/C=C\C/C=C\CCCCCCC(=O)NCCc1ccc(O)c(O)c1 | . | / | / | / | / | /
c1ccc2c(c1)oc1c(NCC3CCCO3)ncnc12 (stereo not drawn) | . | . | 34 | . | . | 54
Cc1nc(CSc2ccc(Br)cc2)cs1 | . | . | 23 | . | . | 49
COc1cnc(-c2ccccn2)nc1Oc1ccc(F)cc1F | . | . | 32.5 | . | . | .
CC/C(=N\NC(=O)c1ccc2c(c1)OCO2)c1ccccc1 | . | . | 37 | . | . | 46
SMILES | FBPA Giardia inh | LmPK inh | Cycloheximide cs | RE007 growth inh | Tb PYK inh | Shiga inhibitor
COc1ccc(Cn2c(=O)c3cccnc3n(CC(=O)Nc3ccc(C)c(F)c3)c2=O)cc1 | / | / | / | / | . | /
CC(C)CC(=O)NC(=S)Nc1ccccn1 | . | . | 26 | . | . | .
CCOC(=O)c1cccc(NC(=O)C2Cc3ccccc3N2C(=O)c2ccccc2)c1 (stereo not drawn) | / | / | / | / | . | /
C/C(CC(=O)Nc1ccc(C)c(Cl)c1)=N\NC(=O)Cc1ccccc1 | . | . | . | . | . | .
S=c1[nH]nc(CCc2ccccc2)n1-c1ccccc1 | . | 3.5µM | . | . | ? | .
C#Cc1cccc(NC(=O)c2ccc(Cl)cc2Cl)c1 | . | . | 20.4 | . | . | 69.9
O=c1c2c(-c3ccc(Cl)cc3)ccnc2[nH]n1-c1ccccc1 | / | / | / | / | . | /
Cc1ccccc1NC(=O)Nc1nc2ccc(S(C)(=O)=O)cc2s1 | . | . | . | . | . | +
Cc1ccc2c(c1)c1cccc3c1n2CCN3CCC(N)=O | . | . | 34 | . | . | 190
O=C(O)Cc1sc(Nc2ccccc2)nc1-c1cccs1 | . | . | 25.8 | . | . | 64.8
c1ccc(-c2nc(-c3ccco3)cs2)nc1 | . | . | 30 | ? | ? | 107
Clc1ccc2oc(SCc3cccnc3)nc2c1 | . | . | 23 | . | . | 66
O=C(NC(=S)NCCc1ccccc1)c1ccccc1F | / | . | 41.1 | . | . | 94.4
CCCCCNC(=O)c1c[nH]c2ccc(S(=O)(=O)N3CCC(C)CC3)cc2c1=O | / | / | / | / | . | /
Cc1cccc(/C=N/NC(=O)c2cc(-c3cccnc3)nc3ccccc23)c1 | . | . | . | . | . | .
NC(=S)NS(=O)(=O)c1ccc(N)cc1 | / | / | / | / | . | /
Cc1cccc(NC(=O)Cn2c(=O)nc(-c3ccccc3)c3ccccc32)c1C | / | / | / | / | . | /
CCc1ccc(N2C(=O)CSC23C(=O)N(Cc2cccc(OC)c2)c2ccccc23)cc1 (stereo not drawn) | / | / | / | / | . | /
COc1ccc(-c2nnc(SCc3c(C)noc3C)o2)cc1 | . | . | 27 | . | . | 68
CC(C)C1=CC2=CC[C@@H]3[C@](C)(CCC[C@@]3(C)C(=O)O)[C@H]2CC1 | / | / | / | / | . | /
COc1cc(OC)cc(C(=O)NC(=S)NCc2ccco2)c1 | . | . | . | . | . | .
Cc1ccc(Nc2nc(CSc3nnc(-c4ccccc4C)n3C)cs2)cc1 | . | . | 45.1 | / | . | 79.7
CCOC(=O)/C(=C/c1c[nH]c2ccccc12)NC(C)=O | . | . | . | . | . | .
O=C(OCc1cnc(Cl)s1)c1cccc(Cl)c1Cl | . | . | 14 | . | . | .
Cc1ccc(N(CC(=O)NCc2ccc(OC(C)C)cc2)S(=O)(=O)N(C)C)cc1 | / | / | / | / | . | /
SMILES | FBPA Giardia inh | LmPK inh | Cycloheximide cs | RE007 growth inh | Tb PYK inh | Shiga inhibitor
CC(C)NC(=O)N1CC2(CCN(C(=O)c3cccn3C)CC2)C1 | . | / | / | / | . | /
CCCN(C(=O)NCc1noc2ccc(C)cc12)c1ccc(Cl)c(Cl)c1 | / | / | / | / | . | /
COc1ccccc1CCn1c(=O)c(-c2cccs2)nc2cncnc21 | . | / | / | / | / | /
O=C(NCCc1nc2ccccc2[nH]1)c1ccc(F)cc1 | . | . | . | . | . | .
COc1cccc(N2C(=O)N(CC(=O)NCc3cccc(OC)c3OC)c3ccccc3S2(=O)=O)c1 | / | / | / | / | . | /
COc1ccc2oc(C(=O)NCC3CCCO3)c(C)c2c1 (stereo not drawn) | / | . | 65 | . | . | 98
Cc1ccc(-c2cc(Cc3ccncc3)c(=O)[nH]n2)cc1 | . | . | 11 | . | . | .
